The values below come from PubChem BioAssay (NCATS).

Inconclusive results are not listed. The source made the active and inactive calls. Unless noted, calls come from the whole dose curve; as a rule, active = well fitted curve in the direction sought with a large enough effect; inconclusive = small, poorly fitted or top-dose-only effect, or another doubt; inactive = no such curve, though single readings can be large; an effect the other way counts as inactive or inconclusive.

For test [1], the target named is Lysosomal acid glucosylceramidase (Homo sapiens) (UniProt P04062). As to the kind of experiment: Glucocerebrosidase-p2 (AID 348; in the data active = potency below about 10 µM; note: potency is the fitted concentration of half-maximal effect). To be noted: purified GBA, blue fluorogenic substrate, 40 min. The essentials: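 Normal human glucocerebrosidase (0.2 nM) with blue fluorogenic substrate (80 uM final) in citrate/phosphate pH 5.9 with 10mM sodium taurocholate, 0.01% tween-20; 40 min RT, NaOH/glycine stop; fluorescence Ex 365/Em 440; AC50 from a titration from 0.6 nM upwards.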
Chain of Lysosomal acid glucosylceramidase (Homo sapiens) (P04062 whole entry, looked up): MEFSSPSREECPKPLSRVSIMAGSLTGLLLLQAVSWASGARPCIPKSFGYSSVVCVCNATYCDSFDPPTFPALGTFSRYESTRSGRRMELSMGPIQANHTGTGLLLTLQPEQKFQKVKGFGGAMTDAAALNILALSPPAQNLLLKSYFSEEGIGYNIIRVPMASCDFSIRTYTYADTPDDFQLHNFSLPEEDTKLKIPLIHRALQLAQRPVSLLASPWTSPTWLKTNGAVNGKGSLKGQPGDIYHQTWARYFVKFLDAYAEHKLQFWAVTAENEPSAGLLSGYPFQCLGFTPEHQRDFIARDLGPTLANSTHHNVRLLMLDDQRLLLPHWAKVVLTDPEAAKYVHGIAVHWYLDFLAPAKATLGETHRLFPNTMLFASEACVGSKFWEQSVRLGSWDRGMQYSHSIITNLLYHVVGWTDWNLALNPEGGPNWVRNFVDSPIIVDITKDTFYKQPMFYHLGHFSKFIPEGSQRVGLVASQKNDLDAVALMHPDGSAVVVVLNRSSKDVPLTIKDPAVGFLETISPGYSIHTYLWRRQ

The nature of test [2]: AP1 Signaling Pathway (AID 357; active = well fitted curve in either direction with a large enough effect, not every such curve was filed as active;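 note: ME-180 reporter cells stimulated with EGF at its EC50 level; % is set by controls: 0 for no effect and ±100 for the full control effect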). To be noted: ME-180 AP-1-bla reporter, EGF-induced, beta-lactamase ratio, 5 h; at 7.69 µM (top of the series) unless noted. The procedure, abridged:
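First, ME-180 AP-1-bla cells were cultured overnight at 37 °C in low-serum Opti-MEM. Next, titrated compounds with EC50 EGF were incubated 5 hours. Finally, CCF4 was added for 2.5 hours and the 460/530 nm ratio recorded.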

Test [3] addresses Cytochrome P450 1A2 (Homo sapiens) (UniProt P05177). The test is described as follows: p450-cyp1a2 (AID 410; calls by dose curve; note: potency is the fitted concentration of half-maximal effect). As to conditions: recombinant CYP1A2, luciferin-ME demethylation, luminescence; series mostly up to 57 µM. The essentials:
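20nM CYP1A2, 100uM Luciferin-ME (=Km), 100mM KPO4; cpd 10 min RT; +NADPH regen, 60 min RT; stop/detect 20 min; luminescence. Normalized to furafylline 57 uM = full inhibition.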

Test [4] is described as follows: Stat Signaling Pathway (AID 446; active = well fitted curve in either direction with a large enough effect, not every such curve was filed as active;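 note: ME-180 cervical cancer cells given 40 pM IL-6 alongside compound; SIE-controlled beta-lactamase reporter measured as 460/530 nm FRET emission ratio; % is set by controls: 0 for no effect and ±100 for the full control effect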). To be noted: ME-180 (cervical carcinoma) SIE beta-lactamase reporter, IL-6 stimulated, 5 h; at 7.69 µM (top of the series) unless noted. The procedure, abridged: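 Normalization used AC90 stimulation (300 pM IL-6) and AC90 inhibition (125 nM pan-JAK inhibitor at 40 pM IL-6). The underlying signal is SIE-driven beta-lactamase in ME-180 cells after 5 h IL-6 exposure with compound.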

Test [5] concerns the target Glucocorticoid receptor (Homo sapiens) (UniProt P04150). As to the kind of experiment: GR-GFP Redistribution (AID 450;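 active = compounds whose dose series gives a full or clear partial fitted curve of increased nuclear translocation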; note: potency is the fitted concentration of half-maximal effect). As to conditions: U2OS GR-GFP nuclear translocation, laser cytometry, 2 h.
Test [6] has the same target. The test is described as follows: GR-EFC Redistribution (AID 451; calls by dose curve; note: potency is the fitted concentration of half-maximal effect). To be noted: CHO-K1 GR-EFC translocation, beta-gal luminescence, 2 h. The procedure, abridged: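 Translocation of GR-ED fusion to nuclear EA restores b-gal, read by luminescence after 1 h room-temperature detection. Engineered CHO-K1 biosensor cells, 1,000/well, exposed 2 h at 37 C to titrations up to 46 uM final.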

Test [7] addresses Mitogen-activated protein kinase 10 (Mus musculus) (UniProt Q61831). The test is described as follows: JNK3 AlphaScreen Assay (AID 530; active = well fitted curve in either direction with a large enough effect, not every such curve was filed as active;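 note: kinase came from lysate of stimulated human HepG2 cells; signal reports phosphorylation of biotinylated GST-cJun 1-79 at Ser73 with 10 µM ATP; % is set by controls: 0 for no effect and ±100 for the full control effect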). As to conditions: JNK3 lysate, c-Jun phosphorylation; series mostly up to 57.1 µM. The procedure, abridged: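 Kinase buffer: 20 mM Tris-HCl pH 7.6, 10 mM MgCl2, 1 mM DTT, 0.1 mM Na3VO4, 0.01% Tween-20; ATP 10 uM. Substrate biotin-GST-cJun(1-79), enzyme from activated HepG2 lysates. Detection by Ser73 phospho-antibody AlphaScreen.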
On the technique in general: Alpha assays give light when donor and acceptor beads are brought close together.

In test [8] the target is 3',5'-cyclic-AMP phosphodiesterase 4B (Homo sapiens) (UniProt Q07343). The test is described as follows: qHTS Assay for Inhibitors of PDE-IV (AID 607; active = well fitted activation curve with a large enough effect in the main read-out, with a control signal flat, not every such curve was filed as active; note: % of control where 0% means no effect). As to conditions: HEK293 ACTOne CNG channel cells, membrane potential fluorescence; series mostly up to 22.9 µM. The essentials:
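HEK293 ACTOne cells with CNG channel (1000/well), endogenous PDE4; membrane potential dye, compounds up to 22.9 uM final. Fluorescence Ex 535/Em 590; RO 20-1724 (100 uM final) as reference.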
In general terms: Quantitative high-throughput screening tests each substance at several concentrations.

The target of test [9] is Cytochrome P450 2D6 (Homo sapiens) (UniProt P10635). As to the kind of experiment: qHTS Assay for Inhibitors and Substrates of Cytochrome P450 2D6 (AID 891). Note: potency is the fitted concentration of half-maximal effect; nearly all actives have a fitted effect of over 60% in size. To be noted: recombinant CYP2D6, luciferin-ME EGE luminescence; series mostly up to 57.1 µM. The procedure, abridged:
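Luminescent read-out of luciferin formed by 5 nM human CYP2D6 demethylating 30 uM Luciferin-ME EGE (Km level) over 60 min at room temperature after NADPH regeneration addition. Data normalized to full inhibition by 1.43 uM quinidine.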

Test [10] in a line: Confirmation and Secondary Assay for Modulators of Hemoglobin Beta Chain Splicing at IVS2 654 locus (AID 910).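 Note: HeLa cells stably carrying EGFP split by mutant beta-globin IVS2-654 intron; per-well total GFP intensity by laser scanning cytometry after 2-day treatment; % of control where 0% means no effect.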 To be noted: HeLa EGFP-654 splicing reporter, GFP fluorescence, 48 h; series mostly up to 38.3 µM. The essentials:
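Readout: per-well total peak green fluorescence (488 nm ex, 500–520 nm em) from objects 5–250 µm, reflecting correct splicing of an EGFP-654 reporter. Compounds were applied for 2 days at 37 °C to overnight-plated HeLa EGFP-654 cells; controls were DMSO and 500 nM IVS2-654 PNA.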

Test [11] can be described thus: Confirmation and Secondary Assay for Modulators of Hemoglobin Beta Chain Splicing at IVS2 705 locus (AID 930).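 Note: HeLa cells stably expressing the EGFP-705 splicing reporter; GFP fluorescence per well restored by corrected splicing of the IVS2-705 intron in EGFP; % of control where 0% means no effect.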 To be noted: HeLa EGFP-705 splicing reporter, GFP fluorescence, 48 h; series mostly up to 38.3 µM. The procedure, abridged: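 Per-well GFP, captured at 1 x 8 µm resolution with 488 nm excitation, served as the read-out for HeLa EGFP-705 cells incubated 2 days with test compound versus DMSO.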

A short description of test [12]: qHTS Assay for Lipid Storage Modulators (AID 1519; calls by dose curve). As to conditions: Drosophila S3 cells, BODIPY lipid droplet/cell ratio, laser cytometry, cells loaded with oleic acid. The procedure, abridged:
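Cells seeded at 5,000 per well were treated with compounds over a concentration series and loaded with oleic acid (400 uM, as added). Lipid droplet fluorescence (488 nm excitation, 500-530 nm channel) was read by laser-scanning cytometry and normalized to 20 uM Triacsin C.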

Test [13] addresses Ubiquitin carboxyl-terminal hydrolase 1 (Homo sapiens) (UniProt O94782). As to the kind of experiment: Inhibitors of USP1/UAF1: Pilot qHTS (AID 504865).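 Note: rhodamine fluorescence freed from ubiquitin-rhodamine substrate followed over time; top concentration of the series differs between compounds; % is set by controls: 0 for no effect and ±100 for the full control effect; nearly all actives have a fitted effect of over 35% in size.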 To be noted: purified USP1/UAF1, Ub-rhodamine cleavage fluorescence; series mostly up to 54.9 µM. The essentials: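 Enzyme-free wells gave the negative control, while test wells held 1nM USP1/UAF1 preincubated with compound for 15 min at room temperature. Ub-Rho at 150nM final started the reaction, and fluorescence at 480/540 nm was recorded kinetically.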

Test [14] has as its target Calcium and integrin-binding protein 1 (Homo sapiens) (UniProt Q99828). The test is described as follows: Primary qHTS for Identification of Calcium Integrin Binding Protein 1 (CIB1) Competitor (AID 1508620).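 Note: GST tagged CIB1 binding a fluorescein labelled alphaIIb integrin peptide tracer; top concentration of the series differs between compounds; % is set by controls: 0 for no effect and ±100 for the full control effect.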 To be noted: CIB1-GST / FITC-alphaIIb peptide fluorescence polarization; series mostly up to 114 µM. The procedure, abridged: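 CIB1-GST (1 uM final) and compound incubated 15 min at room temperature before adding FITC-alphaIIb peptide tracer (100 nM final). Competition for binding read by fluorescence polarization (ex 480, em 540) after another 15 min at room temperature.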

Test [15] is described as follows: Primary qHTS for small molecule stabilizers of the endoplasmic reticulum resident proteome: Secreted ER Calcium Modulated Protein (SERCaMP) assay (AID 1508630). Note: % is set by controls: 0 for no effect and ±100 for the full control effect. As to conditions: SH-SY5Y GLuc-SERCaMP (Gaussia luciferase released on ER calcium loss) secretion, thapsigargin, luminescence; series mostly up to 38.4 µM. The essentials: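 The SH-SY5Y reporter protocol was run at 3 concentrations up to 38.3 uM (primary) or 11 concentrations (follow-up): 16 h compound, 100 nM thapsigargin for 4 h, then extracellular luciferase luminescence.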

A short description of test [16]: Primary qHTS for inhibitors of nuclear receptor binding SET domain protein 2 (NSD2) in an isogenic RCH-ACV NSD2 p.E1099K mutant (9B) (AID 1645876). Note: potency is the fitted concentration of half-maximal effect; nearly all actives have a fitted effect of over 70% in size. As to conditions: RCH-ACV NSD2 E1099K (9B) viability, CellTiter-Glo, 72 h; series mostly up to 44.9 µM.
Test [17] can be described thus: Primary qHTS for inhibitors of nuclear receptor binding SET domain protein 2 (NSD2) in an RCH-ACV wild type WT cells (2C) (AID 1645877). Note: potency is the fitted concentration of half-maximal effect; nearly all actives have a fitted effect of over 70% in size. As to conditions: RCH-ACV (leukaemia line) NSD2 WT (2C) viability, CellTiter-Glo, 72 h; series mostly up to 44.9 µM.
Test [18] deals with Catechol O-methyltransferase (Homo sapiens) (UniProt P21964). The test is described as follows: Confirmatory Screen for Target Class Profiling of Small Molecule Inhibitors of Methyltransferases (AID 1745852; calls by dose curve; note: potency is the fitted concentration of half-maximal effect). To be noted: MTase-Glo luminescence, SAH detection, recombinant enzyme; measured here: COMT max response; stronger effect = lower value.
Chain of Catechol O-methyltransferase (Homo sapiens) (P21964 whole entry, looked up): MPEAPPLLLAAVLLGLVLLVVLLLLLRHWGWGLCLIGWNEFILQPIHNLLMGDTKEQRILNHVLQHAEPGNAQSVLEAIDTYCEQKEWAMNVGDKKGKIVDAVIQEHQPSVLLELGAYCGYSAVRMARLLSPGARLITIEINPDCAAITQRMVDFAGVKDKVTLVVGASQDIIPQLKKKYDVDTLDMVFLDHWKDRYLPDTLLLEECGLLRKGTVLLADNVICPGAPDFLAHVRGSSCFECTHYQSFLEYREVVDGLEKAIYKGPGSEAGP
Test [19] deals with Guanidinoacetate N-methyltransferase (Homo sapiens) (UniProt Q14353). The description is as above. As to conditions: MTase-Glo luminescence, SAH detection, recombinant enzyme; activity change, negative = inhibition: at 57.3 µM (top of the series).
In test [20] the target is Nicotinamide N-methyltransferase (Homo sapiens) (UniProt P40261). Described as above. To be noted: MTase-Glo luminescence, SAH detection, recombinant enzyme; measured here: NNMT max response; stronger effect = lower value.
Chain of Nicotinamide N-methyltransferase (Homo sapiens) (P40261 whole entry, looked up): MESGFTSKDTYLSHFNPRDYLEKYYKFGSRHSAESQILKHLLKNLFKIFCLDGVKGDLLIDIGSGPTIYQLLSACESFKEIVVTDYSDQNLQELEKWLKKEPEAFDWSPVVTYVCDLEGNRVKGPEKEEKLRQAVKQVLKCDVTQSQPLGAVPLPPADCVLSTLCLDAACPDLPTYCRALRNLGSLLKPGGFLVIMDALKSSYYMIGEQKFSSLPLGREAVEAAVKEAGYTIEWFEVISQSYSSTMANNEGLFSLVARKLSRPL
Test [21] addresses Phenylethanolamine N-methyltransferase (Homo sapiens) (UniProt P11086). The description is as above. To be noted: MTase-Glo luminescence, SAH detection, recombinant enzyme; measured here: PNMT max response; stronger effect = lower value.
Test [22] deals with Glutathione peroxidase 1 (Homo sapiens) (UniProt P07203). The test is described as follows: Primary qHTS Assay for Inhibitors of Recombinant Selenoprotein Glutathione Peroxidase 1 (GPX1) (AID 1845191). Note: nearly all actives have a fitted effect of over 65% in size. To be noted: recombinant GPX1, GR-coupled NADPH fluorescence, 15 min; series mostly up to 48.8 µM. The essentials: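 NADPH consumption tracked by fluorescence at 340/450 nm between t=0 and t=15 min, room temperature. Final mix: 10 nM GPX1, 100 nM glutathione reductase, 1 mM GSH, 0.5 mM NADPH, 0.5 mM cumene hydroperoxide, 0.01% BSA; 30 min compound–enzyme preincubation.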
Chain of Glutathione peroxidase 1 (Homo sapiens) (P07203 whole entry, looked up): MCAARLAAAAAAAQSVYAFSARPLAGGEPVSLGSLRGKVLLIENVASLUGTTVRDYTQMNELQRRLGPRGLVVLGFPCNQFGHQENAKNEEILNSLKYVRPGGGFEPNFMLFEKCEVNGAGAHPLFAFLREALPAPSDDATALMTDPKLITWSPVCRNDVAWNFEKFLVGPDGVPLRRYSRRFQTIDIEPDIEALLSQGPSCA

Test [23] in a line: qHTS for Inhibitors of Ubiquitin-specific Protease USP2a Using CHOP2 as the Reporter: K633 Counterscreen (AID 652168). Note: % of control where 0% means no effect. To be noted: No-enzyme DiUb K48 IQF substrate fluorescence interference, kinetic; series mostly up to 57.5 µM. The essentials:
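Detection-system control: fluorescence of K48-linked DiUb-4IQF substrate (100 nM as added) tracked over time, Ex 525/Em 598, with pinned compounds and no enzyme, in pH 8 Tris buffer containing beta-mercaptoethanol and 0.05% Chaps.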

Test [24] is described as follows: qHTS for Inhibitors of Ubiquitin-specific Protease USP2a Using CHOP2 as the Reporter: Cytotox Assay (AID 652170). Note: potency is the fitted concentration of half-maximal effect; nearly all actives have a fitted effect of over 70% in size. As to conditions: HCT116 viability, CellTiter-Glo luminescence, 72 h; series mostly up to 46.1 µM. The procedure, abridged: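 Cytotoxicity read as ATP luminescence (CellTiter-Glo) after 72 hr compound treatment at 37 deg C. Cells: HCT116, 600/well in DMEM plus 10% FBS. Normalization between DMSO-treated cells and cell-free wells.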

A short description of test [25]: qHTS drug screen for cell cycle checkpoint inhibitors in PARPi-resistant BRCA-mutant ovarian cancer cell lines. (AID 1963452; calls by dose curve). As to conditions: PEO1/OlaR viability, CellTiter-Glo luminescence, 96 h, stronger effect = lower value. The procedure, abridged:
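PEO1, PEO4 and PEO1/OlaR ovarian cancer cells, 600 per well, exposed 96 h at 37C to a dilution series. Viability read by CellTiter-Glo luminescence, normalized to DMSO and empty wells; activity summarized as Z-AUC.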

The target in test [26] is N-terminal Xaa-Pro-Lys N-methyltransferase 1 (Homo sapiens) (UniProt Q9BV86). As to the kind of experiment: Confirmatory qHTS for Inhibitors of N-terminal methyltransferase 1 (NTMT1): MTaseGlo Assay (AID 1645874). Note: potency is the fitted concentration of half-maximal effect; nearly all actives have a fitted effect of over 65% in size. As to conditions: NTMT1 enzyme, MTase-Glo SAH luminescence; series mostly up to 100 µM. The procedure, abridged: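 Inhibition was derived from luminescence after SAH-to-ATP conversion, scaled between no-enzyme and DMSO wells, then fitted by 4-parameter Hill. Conditions: 125 nM NTMT1, 100 uM SAM, 1 uM SPKRIA, 30 min RT.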
Chain of N-terminal Xaa-Pro-Lys N-methyltransferase 1 (Homo sapiens) (Q9BV86 whole entry, looked up): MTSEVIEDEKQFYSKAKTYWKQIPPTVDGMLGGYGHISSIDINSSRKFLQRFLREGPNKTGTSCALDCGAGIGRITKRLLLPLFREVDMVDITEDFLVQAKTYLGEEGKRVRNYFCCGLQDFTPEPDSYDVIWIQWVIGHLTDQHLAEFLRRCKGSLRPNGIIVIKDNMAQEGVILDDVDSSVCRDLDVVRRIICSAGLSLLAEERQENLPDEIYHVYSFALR

Chain of Calcium and integrin-binding protein 1 (Homo sapiens) (Q99828 whole entry, looked up): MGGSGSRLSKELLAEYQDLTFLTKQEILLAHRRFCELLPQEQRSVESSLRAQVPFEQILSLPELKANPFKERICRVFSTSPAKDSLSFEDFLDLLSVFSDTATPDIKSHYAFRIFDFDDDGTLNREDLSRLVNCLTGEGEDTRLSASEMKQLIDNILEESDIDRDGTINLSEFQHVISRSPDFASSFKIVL
Chain of Glucocorticoid receptor (Homo sapiens) (P04150 whole entry, looked up, the tested form may be a part): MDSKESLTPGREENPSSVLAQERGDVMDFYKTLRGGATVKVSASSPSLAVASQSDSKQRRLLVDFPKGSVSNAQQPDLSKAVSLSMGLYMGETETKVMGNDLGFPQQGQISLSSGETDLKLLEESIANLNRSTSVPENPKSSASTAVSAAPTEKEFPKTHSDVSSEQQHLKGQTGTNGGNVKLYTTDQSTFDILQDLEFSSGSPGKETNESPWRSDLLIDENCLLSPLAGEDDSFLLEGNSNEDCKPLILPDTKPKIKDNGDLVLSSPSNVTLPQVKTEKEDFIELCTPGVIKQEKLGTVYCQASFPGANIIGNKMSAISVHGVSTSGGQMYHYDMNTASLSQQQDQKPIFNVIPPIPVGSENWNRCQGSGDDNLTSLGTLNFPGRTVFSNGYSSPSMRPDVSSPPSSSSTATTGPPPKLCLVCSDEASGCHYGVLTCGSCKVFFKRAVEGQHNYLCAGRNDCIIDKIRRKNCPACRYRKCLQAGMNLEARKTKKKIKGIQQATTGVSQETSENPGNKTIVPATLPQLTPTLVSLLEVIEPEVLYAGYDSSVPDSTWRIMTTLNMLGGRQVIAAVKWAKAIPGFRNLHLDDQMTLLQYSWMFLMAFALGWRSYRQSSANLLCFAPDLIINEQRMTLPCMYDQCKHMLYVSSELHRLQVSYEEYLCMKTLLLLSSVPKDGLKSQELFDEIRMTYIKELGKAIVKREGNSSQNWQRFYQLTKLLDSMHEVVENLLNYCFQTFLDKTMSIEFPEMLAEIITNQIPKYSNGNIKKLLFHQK
Chain of 3',5'-cyclic-AMP phosphodiesterase 4B (Homo sapiens) (Q07343 whole entry, looked up): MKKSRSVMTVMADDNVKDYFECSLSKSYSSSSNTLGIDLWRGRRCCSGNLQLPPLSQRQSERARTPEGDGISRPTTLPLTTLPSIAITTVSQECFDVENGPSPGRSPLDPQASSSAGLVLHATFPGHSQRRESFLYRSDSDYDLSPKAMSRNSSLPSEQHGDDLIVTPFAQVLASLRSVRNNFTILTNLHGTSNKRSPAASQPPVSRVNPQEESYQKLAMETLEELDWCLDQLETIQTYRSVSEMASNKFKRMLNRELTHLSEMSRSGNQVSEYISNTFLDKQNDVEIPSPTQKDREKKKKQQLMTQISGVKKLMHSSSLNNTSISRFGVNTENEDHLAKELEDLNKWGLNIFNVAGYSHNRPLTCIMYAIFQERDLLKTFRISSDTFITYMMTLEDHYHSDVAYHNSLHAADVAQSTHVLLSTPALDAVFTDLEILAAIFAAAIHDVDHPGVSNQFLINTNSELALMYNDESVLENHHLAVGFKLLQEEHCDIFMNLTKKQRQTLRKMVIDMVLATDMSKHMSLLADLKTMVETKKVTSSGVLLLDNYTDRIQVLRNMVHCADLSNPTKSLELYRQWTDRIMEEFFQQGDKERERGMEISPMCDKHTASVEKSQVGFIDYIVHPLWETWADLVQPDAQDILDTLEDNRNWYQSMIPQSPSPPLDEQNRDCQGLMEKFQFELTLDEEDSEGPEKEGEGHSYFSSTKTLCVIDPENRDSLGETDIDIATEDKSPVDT
Chain of Ubiquitin carboxyl-terminal hydrolase 1 (Homo sapiens) (O94782 whole entry, looked up): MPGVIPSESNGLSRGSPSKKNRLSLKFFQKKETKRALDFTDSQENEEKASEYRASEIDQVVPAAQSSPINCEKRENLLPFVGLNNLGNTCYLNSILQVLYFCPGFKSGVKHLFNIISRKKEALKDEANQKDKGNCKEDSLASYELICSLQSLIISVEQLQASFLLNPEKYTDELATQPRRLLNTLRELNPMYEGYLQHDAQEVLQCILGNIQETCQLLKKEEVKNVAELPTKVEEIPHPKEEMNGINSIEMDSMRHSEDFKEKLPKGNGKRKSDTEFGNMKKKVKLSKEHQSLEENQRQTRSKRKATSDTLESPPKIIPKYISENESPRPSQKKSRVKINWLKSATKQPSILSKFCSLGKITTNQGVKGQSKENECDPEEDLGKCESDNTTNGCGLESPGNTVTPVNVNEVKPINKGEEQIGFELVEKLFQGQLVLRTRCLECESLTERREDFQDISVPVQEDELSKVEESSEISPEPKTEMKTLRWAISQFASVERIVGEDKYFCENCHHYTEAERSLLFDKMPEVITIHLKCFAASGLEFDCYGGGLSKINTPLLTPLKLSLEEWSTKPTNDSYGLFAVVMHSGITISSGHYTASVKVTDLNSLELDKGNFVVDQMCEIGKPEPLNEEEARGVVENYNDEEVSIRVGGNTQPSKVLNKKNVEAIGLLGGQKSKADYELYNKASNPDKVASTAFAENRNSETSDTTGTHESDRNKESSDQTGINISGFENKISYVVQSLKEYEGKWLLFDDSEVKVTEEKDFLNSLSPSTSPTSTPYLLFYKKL
Chain of Cytochrome P450 2D6 (Homo sapiens) (P10635 whole entry, looked up): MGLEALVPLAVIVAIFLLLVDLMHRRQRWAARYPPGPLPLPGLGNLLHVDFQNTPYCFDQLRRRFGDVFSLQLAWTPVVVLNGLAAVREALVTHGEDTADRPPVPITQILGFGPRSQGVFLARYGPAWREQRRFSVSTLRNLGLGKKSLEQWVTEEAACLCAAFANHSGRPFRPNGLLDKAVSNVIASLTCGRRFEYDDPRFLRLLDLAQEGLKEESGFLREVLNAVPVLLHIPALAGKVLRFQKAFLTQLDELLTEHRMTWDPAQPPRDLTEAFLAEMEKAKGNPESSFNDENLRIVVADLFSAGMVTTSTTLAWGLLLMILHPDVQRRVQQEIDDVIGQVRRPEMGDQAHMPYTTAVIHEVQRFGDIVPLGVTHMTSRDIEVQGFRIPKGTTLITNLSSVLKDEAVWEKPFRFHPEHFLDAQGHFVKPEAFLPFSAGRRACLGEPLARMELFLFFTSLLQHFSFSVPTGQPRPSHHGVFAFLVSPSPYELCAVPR
Chain of Phenylethanolamine N-methyltransferase (Homo sapiens) (P11086 whole entry, looked up): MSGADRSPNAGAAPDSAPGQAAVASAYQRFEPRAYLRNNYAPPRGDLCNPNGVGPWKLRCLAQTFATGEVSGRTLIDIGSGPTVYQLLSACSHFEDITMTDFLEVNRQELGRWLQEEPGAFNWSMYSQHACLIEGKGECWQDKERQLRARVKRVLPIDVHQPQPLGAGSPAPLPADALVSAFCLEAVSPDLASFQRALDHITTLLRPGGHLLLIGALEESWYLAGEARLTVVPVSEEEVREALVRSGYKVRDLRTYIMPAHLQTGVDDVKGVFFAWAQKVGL

For `c1nc(N2CCNCC2)c2cc(-c3ccc4c(c3)OCO4)ccc2n1`, the Potency in test [1] was > 11.4 µM (inactive); in [3], 2 µM (active); in test [5], > 46 µM (inactive); in test [6], > 46 µM (inactive); in test [9] it was 2.51 µM (active). In addition, the activity change, negative = inhibition was -9.83% (inactive) in test [2] and 13.1% (inactive) in test [12] (at 57.5 µM (top of the series)). Further, the activity, negative = inhibition in test [4] was 1.4% (inactive). The outcome in test [7], in test [10] and in test [11] was “inactive” in each case. In addition, the Potency result in [8], in test [13], in [14] and in test [15] was “inactive” throughout. Also, the max response amounted to 9.51% in test [12] (measured here: cell count channel max response) and 19.9% in test [12] (measured here: lipid channel max response).

For `CN(Cc1cccs1)c1ncnc2ccc(-c3ccc4c(c3)OCO4)cc12`, the Potency result in [14] and in test [22] was “inactive” in each case. For the same molecule, the Potency in [16] was 20.6 µM (active); in test [17], 20.6 µM (active); in test [19], 12.1 µM (active). For the same molecule, the values for the activity in [18], in test [20] and in [21] were -85.9%, -70.6% and -84.2%, respectively.

With `Cc1ccc(S(=O)(=O)Nc2cc(C(F)(F)F)ccc2C(=O)Nc2nc(-c3ccccc3)cs2)cc1`, the outcome in [23] is “inactive”. Further, the Potency in [24] was 2.96 µM (active); in [16], 4.17 µM (active); in [17], 4.17 µM (active). The Potency result in [14] and in test [22] was “inactive” in each case. The Z-AUC is 0.58 (inactive) in [25], 0.184 in test [25] (measured here: PEO1 parental Z-AUC) and -0.358 in test [25] (measured here: PEO4 Z-AUC).

Turning to `COc1ccc(C2=Nn3c(nnc3-c3ccccc3F)SC2)cc1OC1CCCC1`, the Potency result in [14] was “inactive”. Also, the Potency in test [26] was 24.5 µM (active).
